A selection: hits, their analogues and other compounds. The true share with any hit is near 21%.
Shiga inhibitor – inhibitors of Shiga toxin in Vero cells; Vero cells, Shiga toxin protein synthesis inhibition reporter; inhibition, % at 38.7 µM; 9.2% of 290,000 active; in the data active = inhibition mostly above about 28%, no sharp cut-off; inactive = mostly below about 43%
NS1 inh – blocks influenza NS1 protein function; Potency, µM (top dose mostly 46.1 µM); AID 2326; 0.4% of 270,000 active; calls by dose curve; also: actives are rising curves; nearly all actives have a fitted effect of over 50% in size
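S. cerevisiae expressing influenza A NS1, grown in glucose, washed, then diluted 1:100 into pH 6.0 -URA galactose medium with 23 nl compound. Growth recovery read as OD600; NS1-free strain serves as control.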
CHX counter – counter-screen hit for Shiga toxin inhibitors, cycloheximide | cell reporter, cycloheximide protein synthesis inhibition counterscreen | max response, % | 12% of 300,000 active | AID 2314; in the data active = max response mostly above about 13%, no sharp cut-off; inactive = mostly below about 14%; also: read at 38.3 µM for the half of the compounds with a filed dose
Pf growth 96h – inhibits malaria parasite growth, 96 h; P. falciparum luciferase reporter growth, 96 h; Potency, µM (series often up to 28.7 µM), most hits filed as inhibitors; 6.9% of 320,000 active
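Two parasite generations (96 h, 37 C, 5% CO2) of compound exposure in infected erythrocytes (0.05% parasitemia, 2% hematocrit). Luciferase-reporter P. falciparum; decreased luminescence indicates inhibited growth, aimed at apicoplast-acting delayed death.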
Pf growth 48h – P. falciparum growth inhibition at 48 hours (one generation); Potency, µM (series often up to 28.7 µM), usual class: inhibitors; 5.9% of 310,000 active; P. falciparum luciferase growth in erythrocytes, 48 h
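Luminescence readout; reporter = integrated firefly luciferase in P. falciparum. RBC culture at 2% hematocrit, 0.1% parasitemia final, 37 C/5% CO2; decreased signal taken as growth inhibition.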
Of the large screens only hits and unclear results are named; the others gave an inactive call. Unless noted, calls follow the shape of the dose curve; as a rule, active = well fitted inhibition curve with a large enough effect; inconclusive = small, poorly fitted or top-dose-only effect, or another doubt; inactive = no such curve, though single readings can be large or run the other way.

COc1ccccc1NC(=O)c1ccc(CSc2ncccn2)cc1	Shiga inhibitor 55, CHX counter 14, Pf growth 96h inconclusive
COc1ccccc1NC(=O)c1cnc2n(c1=O)CCS2	Pf growth 96h inconclusive
CC(C)Cn1c(N)c(C(=O)COC(=O)[C@H](C)NC(=O)c2ccccc2Cl)c(=O)n(C)c1=O	none (no result: Shiga inhibitor, NS1 inh, CHX counter)
Cc1nn(-c2ccccc2)c2c1C(c1cccs1)C(C#N)=C(N)O2 (stereo not given)	Pf growth 96h inconclusive (no result: Pf growth 48h)
COc1ccccc1COC(=O)C(NC(=O)c1ccc(C)cc1)C(C)C (stereo not given)	none (no result: Shiga inhibitor, NS1 inh, CHX counter)
CCOC(=O)c1ccc(NC(=O)C2C3CCC(C3)C2C(=O)O)cc1 (stereo not given)	none (no result: Pf growth 96h)
CCOc1ccc(S(=O)(=O)n2ccc(C)n2)c2ccccc12	Pf growth 96h inconclusive, Pf growth 48h 10.4µM
O=C(NNC(=O)c1ccccc1Br)c1ccc(Cl)cc1	none
COc1cccc(Nc2nc(CC(C)=O)ns2)c1	Shiga inhibitor 59.9, CHX counter 18.7, Pf growth 96h inconclusive
Cc1ccc(Nc2nc(Cl)nc(NC3CCCCC3)n2)cc1	Shiga inhibitor 62, CHX counter 25
Cc1noc(C)c1CCC(=O)N1CCCC(CCC(=O)NCc2ccc(F)c(F)c2)C1 (stereo not given)	CHX counter 19
c1ccc(Cn2nnnc2C(c2cccnc2)N2CCN(C3CCCCC3)CC2)cc1 (stereo not given)	Pf growth 96h 13.1µM, Pf growth 48h inconclusive
CC(C)CN1C(=O)c2ccc(NC(=O)c3cccs3)cc2C1=O	Shiga inhibitor 193, CHX counter 40, Pf growth 48h 8.3µM (no result: Pf growth 96h)
CC(C)c1c(C(=O)N/N=C/C2CC=CCC2)nnn1-c1nonc1N (stereo not given)	none
CCN(CC)CCC(c1ccc(N(C)C)cc1)c1c(OC)cc(OC)c2ccc(=O)oc12 (stereo not given)	Pf growth 96h inconclusive, Pf growth 48h 12µM
CCC(C)(C)n1nnnc1C(c1cc2cc(C)cc(C)c2[nH]c1=O)N1CCN(C(=O)c2ccco2)CC1 (stereo not given)	Pf growth 96h 1.65µM, Pf growth 48h inconclusive
CC1(C)CCc2cc(-c3ccn(S(=O)(=O)c4ccccc4Cl)n3)ccc2O1	CHX counter 16.5, Pf growth 96h inconclusive, Pf growth 48h inconclusive
O=C(Nc1cccnc1)c1ccccc1-c1nc(-c2ccccc2F)no1	Pf growth 96h inconclusive (no result: Pf growth 48h)
O=c1cc(-c2ccccc2)oc2cc(O)ccc12	Shiga inhibitor 77, CHX counter 51 (no result: NS1 inh, Pf growth 96h, Pf growth 48h)
O=C(NCc1ccco1)c1cnn2c(C(F)(F)F)cc(-c3ccccc3)nc12	Pf growth 48h 13.1µM
CCc1ccc(C(CNC(=O)c2ccc3c(=O)n(-c4ccccc4F)c(=S)[nH]c3c2)N(C)C)cc1 (stereo not given)	Pf growth 96h inconclusive, Pf growth 48h 13µM (no result: NS1 inh)
Cc1cccc(C)c1NC(=O)C1(N(Cc2ccco2)C(=O)c2ccccn2)CCCC1	none
Cc1ccc(-n2ncc(Cl)c2C(=O)NCc2ccccc2)cc1	Shiga inhibitor 57.6, CHX counter 42.4
COc1ccc(Nc2nnc(SC(C(=O)Nc3cc(C)ccc3C)c3ccccc3)s2)cc1 (stereo not given)	Pf growth 96h inconclusive, Pf growth 48h inconclusive (no result: NS1 inh)
CC(C)N(C(C)C)S(=O)(=O)c1ccc(NC(=O)c2cnccn2)cc1	Pf growth 96h inconclusive (no result: Shiga inhibitor)
Nc1nc(Cl)cc(NCCc2ccccc2)n1	CHX counter 14.6 (no result: NS1 inh)
Cc1nc2ccccc2c(=O)n1CCc1ccc(O)cc1	none
COCCN(C(=O)c1c(C)noc1C)c1c(N)n(CC(C)C)c(=O)[nH]c1=O	none (no result: Shiga inhibitor, NS1 inh, CHX counter)
CCc1ccccc1NC(=O)CN(C)C(=O)CSc1nnc(Nc2ccc(C)cc2)s1	Pf growth 96h inconclusive
CCOC(=O)C(=CNc1ccc(NC2=NCC(C)(C)S2)cc1)C(=O)OCC	Pf growth 96h inconclusive, Pf growth 48h inconclusive
C/C(N)=C(/C#N)C(=O)CSc1nnc(-c2ccccc2Br)o1	Shiga inhibitor 126.3, CHX counter 54.2 (no result: Pf growth 96h)
CCOC(=O)CCC(=O)NCc1ccc2c(c1)cc(C)n2C	Pf growth 48h inconclusive
Cn1c(CCN2CCN(c3ccccn3)CC2)nc2cc(NS(=O)(=O)c3ccccc3)ccc21	Pf growth 96h inconclusive, Pf growth 48h inconclusive
O=C(NCCCn1ccnc1)C(=O)NCc1ccccc1	none
Cc1ccc(CNCc2cccnc2)s1	none
CC(C)CC(NC(=O)c1ccc(Cl)cc1)C(=O)OCc1cc([N+](=O)[O-])cc2c1OCOC2 (stereo not given)	none
COc1ccc(OC)c(NC(=O)CCN2CCN(C/C=C/c3ccccc3)CC2)c1	Pf growth 96h inconclusive
O=C(Nc1ccc(C(=O)NCc2ccccc2)cc1)C1=CSCCO1	Shiga inhibitor 38, CHX counter 28, Pf growth 96h inconclusive
C=CCn1c(CC(=O)OC)csc1=Nc1ccc(C(C)=O)cc1	Shiga inhibitor 62.8, CHX counter 33.0, Pf growth 96h inconclusive
CCN1C(=O)[C@@H]2[C@@H](c3ccc(SC4CCCCC4)cc3)N3CCC[C@@]3(C(=O)OC)[C@@H]2C1=O	Pf growth 96h 9.3µM, Pf growth 48h 13µM (no result: Shiga inhibitor, NS1 inh, CHX counter)
Cc1nc(NC(=O)CC(C)C)sc1-c1csc(Nc2ccc(Cl)cc2Cl)n1	NS1 inh inconclusive, Pf growth 96h 9.3µM, Pf growth 48h inconclusive
CCOC(=O)C(c1ccccc1)C(Nc1cc(C(F)(F)F)cc(C(F)(F)F)c1)c1ccccn1 (stereo not given)	Pf growth 48h inconclusive
COc1ccccc1N1CCN(C2CC(=O)N(C)C2=O)CC1 (stereo not given)	none (no result: NS1 inh)
COc1ccc2c(c1OC)C(=O)N(c1cccc(NC(C)=O)c1)C2	CHX counter 23
CCOC(=O)c1ccc(NC(=S)NNC(=O)COC)cc1	Pf growth 96h inconclusive
COc1ccc2nc(C)cc(Nc3ccc(N4CCN(C)CC4)cc3)c2c1	Pf growth 96h inconclusive
N#CC(C(=O)c1ccccc1)=C1SCCS1	Shiga inhibitor 58, CHX counter 35
COc1cc(OC)cc(C(=O)N2CCN(Cc3ccc4c(c3)OCO4)CC2)c1	Pf growth 48h inconclusive
COc1ccccc1CN(C)C(=O)C(c1ccccc1)c1ccccc1	Pf growth 96h inconclusive, Pf growth 48h inconclusive
O=C(Nc1ccccc1F)C1CC1c1ccccc1 (stereo not given)	Shiga inhibitor 41
COCCNc1nc(-c2cc(-c3ccc(Cl)cc3)on2)cc(C(C)C)n1	none
COCCN=c1scc(C)n1/N=C/C1CC2C=CC1C2 (stereo not given)	CHX counter 13, Pf growth 96h inconclusive, Pf growth 48h inconclusive (no result: NS1 inh)
CC[C@H](NC(=O)[C@H](CCCN=C(N)N)NC(=O)[C@H](Cc1c[nH]c2ccccc12)NC(=O)[C@@H](N)CS)C(=O)N[C@@H](CCCN=C(N)N)C(=O)N[C@@H](Cc1ccc(O)cc1)C(N)=O	none (no result: NS1 inh, Pf growth 96h, Pf growth 48h)
COC(=O)NNC(=O)Cc1cccc2ccccc12	none
CC1Oc2ccccc2N(CC(=O)Nc2ccc3c(c2)OCO3)C1=O (stereo not given)	none
CC1S/C(=N/N=C2CCCCC2)NC1=O (stereo not given)	CHX counter 30

Screening data: PubChem BioAssay, National Center for Advancing Translational Sciences (NCATS)
